Among the data in paper PMC7862700, “An all-to-all approach to the identification of sequence-specific readers for epigenetic DNA modifications on cytosine” are binding signal values, retold here.

Holding throughout (experiment): DAPPL (digital affinity profiling via proximity ligation, sequencing); 10 mM Tris-HCl pH 7.5, 50 mM NaCl, 1 mM DTT, 4% glycerol, room temperature, 30 min; GST-TFs on glutathione beads, 16-mer random dsDNA library, 0.1% formaldehyde crosslink after washing; high values mean tight binding
What all share (conditions): protein: recombinant; tags: N-terminal GST; dsDNA, one strand shown

One experiment has as its target T1, FLI1 (Homo sapiens, UniProt Q01543 1-452).
T1 sequence: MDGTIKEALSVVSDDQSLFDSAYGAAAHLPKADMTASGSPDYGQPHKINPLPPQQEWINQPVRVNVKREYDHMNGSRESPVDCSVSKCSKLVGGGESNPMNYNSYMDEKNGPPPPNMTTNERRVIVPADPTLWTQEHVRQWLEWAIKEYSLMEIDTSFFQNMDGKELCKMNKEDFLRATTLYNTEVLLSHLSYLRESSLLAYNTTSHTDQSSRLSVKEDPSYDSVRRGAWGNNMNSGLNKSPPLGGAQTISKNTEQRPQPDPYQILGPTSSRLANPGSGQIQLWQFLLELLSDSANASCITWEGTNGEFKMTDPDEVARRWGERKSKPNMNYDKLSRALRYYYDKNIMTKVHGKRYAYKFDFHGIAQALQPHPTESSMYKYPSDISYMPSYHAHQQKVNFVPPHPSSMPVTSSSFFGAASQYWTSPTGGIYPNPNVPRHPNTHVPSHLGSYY
A digest of the protocol:
(§1)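 Beads coated with glutathione captured GST-fused human transcription factors that had been expressed in yeast, and the factors were then given DNA barcodes and pooled with a tag-only sample. The pools were incubated with 200 nmole of a random double-stranded 16-mer DNA library in Tris/NaCl/DTT/glycerol buffer for 30 min at room temperature, washed, crosslinked with 0.1% formaldehyde and proximity-ligated with BsaI/T4 ligase at 37 °C for 1 h. PCR amplification and Illumina NextSeq500 sequencing came last. Binding signal is each hexamer's read frequency for a factor divided by its frequency for the tag-only sample.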

Another experiment addresses T2, ELK1 (Homo sapiens, UniProt P19419 1-428).
T2 sequence: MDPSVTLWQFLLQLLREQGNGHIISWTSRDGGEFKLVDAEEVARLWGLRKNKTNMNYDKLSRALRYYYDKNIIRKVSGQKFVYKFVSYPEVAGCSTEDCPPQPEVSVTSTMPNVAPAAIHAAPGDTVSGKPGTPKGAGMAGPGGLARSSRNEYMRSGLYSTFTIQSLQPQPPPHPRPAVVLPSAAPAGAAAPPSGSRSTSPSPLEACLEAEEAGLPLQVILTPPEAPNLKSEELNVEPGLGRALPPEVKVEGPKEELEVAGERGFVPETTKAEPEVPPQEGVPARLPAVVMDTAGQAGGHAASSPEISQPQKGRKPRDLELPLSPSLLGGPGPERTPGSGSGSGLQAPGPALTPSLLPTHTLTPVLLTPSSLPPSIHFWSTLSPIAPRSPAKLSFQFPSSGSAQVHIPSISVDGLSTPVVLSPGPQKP
A digest of the protocol: as §1

The target of the next experiment is T3, GABPA (Homo sapiens, UniProt Q06546 1-454).
T3 sequence: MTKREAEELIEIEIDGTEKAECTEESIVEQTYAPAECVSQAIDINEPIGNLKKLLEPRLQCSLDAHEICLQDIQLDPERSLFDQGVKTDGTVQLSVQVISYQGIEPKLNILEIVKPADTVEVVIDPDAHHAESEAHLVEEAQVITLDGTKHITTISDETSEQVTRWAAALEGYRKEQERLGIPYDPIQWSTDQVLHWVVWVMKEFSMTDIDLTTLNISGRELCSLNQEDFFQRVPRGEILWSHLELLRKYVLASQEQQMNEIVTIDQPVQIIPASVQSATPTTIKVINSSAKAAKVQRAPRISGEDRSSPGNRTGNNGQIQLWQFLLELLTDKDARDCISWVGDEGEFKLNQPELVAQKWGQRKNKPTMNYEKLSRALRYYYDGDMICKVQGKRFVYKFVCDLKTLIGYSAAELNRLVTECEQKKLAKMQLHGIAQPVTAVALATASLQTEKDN
In short, it runs like this: as §1

The target in a further experiment is T4, ERG (Homo sapiens, UniProt P11308 1-479).
T4 sequence: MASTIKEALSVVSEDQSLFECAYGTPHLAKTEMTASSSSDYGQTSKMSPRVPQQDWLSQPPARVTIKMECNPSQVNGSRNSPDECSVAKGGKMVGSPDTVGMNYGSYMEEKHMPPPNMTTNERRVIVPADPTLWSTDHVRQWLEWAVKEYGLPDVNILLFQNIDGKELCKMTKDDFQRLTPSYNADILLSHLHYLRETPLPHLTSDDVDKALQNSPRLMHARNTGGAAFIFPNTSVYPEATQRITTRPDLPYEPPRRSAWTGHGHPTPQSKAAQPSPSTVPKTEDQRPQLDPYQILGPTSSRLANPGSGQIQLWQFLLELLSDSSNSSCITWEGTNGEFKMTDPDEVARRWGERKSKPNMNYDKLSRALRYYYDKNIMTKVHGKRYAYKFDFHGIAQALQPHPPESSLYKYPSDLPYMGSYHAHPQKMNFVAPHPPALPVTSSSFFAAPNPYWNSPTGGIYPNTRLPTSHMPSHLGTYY
In short, it runs like this: as §1

The target of the next experiment is ELF1 (Homo sapiens, UniProt P32519 1-619). A digest of the protocol:
as §1

The next experiment concerns the target T5, EHF (Homo sapiens, UniProt Q9NZC4 1-300).
T5 sequence: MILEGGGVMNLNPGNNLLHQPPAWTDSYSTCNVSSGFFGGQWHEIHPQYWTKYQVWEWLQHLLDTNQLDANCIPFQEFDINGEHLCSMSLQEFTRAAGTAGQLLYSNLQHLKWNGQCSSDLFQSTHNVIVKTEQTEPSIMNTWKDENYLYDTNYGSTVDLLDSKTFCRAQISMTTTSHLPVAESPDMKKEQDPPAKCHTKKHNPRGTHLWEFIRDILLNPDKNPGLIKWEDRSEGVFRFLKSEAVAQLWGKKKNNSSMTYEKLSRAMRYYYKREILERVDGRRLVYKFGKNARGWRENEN
A digest of the protocol: as §1

A further experiment addresses SPI1 (Homo sapiens, UniProt P17947 1-270). A digest of the protocol: as §1
Another experiment addresses SPIB (Homo sapiens, UniProt Q01892 1-262). In short, it runs like this: as §1
The target in a further experiment is T6, ELK3 (Homo sapiens, UniProt P41970 1-407).
T6 sequence: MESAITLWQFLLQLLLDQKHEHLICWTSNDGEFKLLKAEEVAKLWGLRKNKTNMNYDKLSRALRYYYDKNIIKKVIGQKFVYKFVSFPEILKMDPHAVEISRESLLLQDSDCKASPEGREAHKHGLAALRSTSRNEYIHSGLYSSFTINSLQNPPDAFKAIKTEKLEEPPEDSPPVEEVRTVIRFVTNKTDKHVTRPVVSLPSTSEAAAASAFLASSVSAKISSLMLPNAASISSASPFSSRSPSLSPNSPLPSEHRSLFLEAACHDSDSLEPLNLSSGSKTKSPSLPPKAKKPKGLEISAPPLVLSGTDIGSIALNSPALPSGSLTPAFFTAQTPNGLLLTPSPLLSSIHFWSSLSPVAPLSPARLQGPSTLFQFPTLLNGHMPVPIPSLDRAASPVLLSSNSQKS
A digest of the protocol:
as §1

The target in the next experiment is T7, FEV (Homo sapiens, UniProt Q99581 1-238).
T7 sequence: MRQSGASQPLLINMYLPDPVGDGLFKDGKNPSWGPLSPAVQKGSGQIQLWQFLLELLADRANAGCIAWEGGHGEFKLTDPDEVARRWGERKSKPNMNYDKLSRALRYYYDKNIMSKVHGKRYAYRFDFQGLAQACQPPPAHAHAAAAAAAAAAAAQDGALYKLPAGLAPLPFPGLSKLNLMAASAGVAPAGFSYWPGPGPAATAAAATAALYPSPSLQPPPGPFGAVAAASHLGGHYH
In short, it runs like this: as §1

The target of the next experiment is ETV5 (Homo sapiens, UniProt P41161 1-510). In short, it runs like this:
as §1

The target in the next experiment is ELF4 (Homo sapiens, UniProt Q99607 1-663). In short, it runs like this: as §1
The target in a further experiment is ETV1 (Homo sapiens, UniProt P50549 1-477). A digest of the protocol: as §1
For a further experiment, the target named is T8, ERF (Homo sapiens, UniProt P50548 1-548).
T8 sequence: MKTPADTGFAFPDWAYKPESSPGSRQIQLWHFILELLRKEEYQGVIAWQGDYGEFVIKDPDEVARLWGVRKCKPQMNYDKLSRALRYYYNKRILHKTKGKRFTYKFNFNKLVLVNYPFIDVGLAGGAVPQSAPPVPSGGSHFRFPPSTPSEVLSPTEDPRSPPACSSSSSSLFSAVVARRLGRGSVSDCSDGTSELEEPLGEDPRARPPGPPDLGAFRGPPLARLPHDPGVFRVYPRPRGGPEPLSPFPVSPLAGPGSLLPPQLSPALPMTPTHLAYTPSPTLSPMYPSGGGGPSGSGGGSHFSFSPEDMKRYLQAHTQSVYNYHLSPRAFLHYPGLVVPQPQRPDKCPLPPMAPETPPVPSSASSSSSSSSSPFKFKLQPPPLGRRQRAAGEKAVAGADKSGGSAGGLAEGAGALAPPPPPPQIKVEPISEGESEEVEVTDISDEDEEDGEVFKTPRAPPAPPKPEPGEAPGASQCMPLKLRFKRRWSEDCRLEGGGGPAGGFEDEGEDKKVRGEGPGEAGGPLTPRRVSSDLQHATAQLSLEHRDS
A digest of the protocol:
as §1

Another experiment concerns the target T9, ETV3L (Homo sapiens, UniProt Q6ZN32 1-361).
T9 sequence: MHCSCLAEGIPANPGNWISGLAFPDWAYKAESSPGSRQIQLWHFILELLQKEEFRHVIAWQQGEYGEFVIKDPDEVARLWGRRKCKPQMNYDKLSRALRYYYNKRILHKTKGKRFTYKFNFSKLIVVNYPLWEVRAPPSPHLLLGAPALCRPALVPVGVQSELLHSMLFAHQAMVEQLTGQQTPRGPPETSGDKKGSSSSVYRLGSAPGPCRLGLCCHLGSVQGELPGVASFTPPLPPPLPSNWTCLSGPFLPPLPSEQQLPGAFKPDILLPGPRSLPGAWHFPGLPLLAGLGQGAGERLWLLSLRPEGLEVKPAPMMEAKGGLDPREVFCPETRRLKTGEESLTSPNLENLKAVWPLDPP
A digest of the protocol:
as §1

A further experiment concerns the target T10, ETS2 (Homo sapiens, UniProt P15036 1-469).
T10 sequence: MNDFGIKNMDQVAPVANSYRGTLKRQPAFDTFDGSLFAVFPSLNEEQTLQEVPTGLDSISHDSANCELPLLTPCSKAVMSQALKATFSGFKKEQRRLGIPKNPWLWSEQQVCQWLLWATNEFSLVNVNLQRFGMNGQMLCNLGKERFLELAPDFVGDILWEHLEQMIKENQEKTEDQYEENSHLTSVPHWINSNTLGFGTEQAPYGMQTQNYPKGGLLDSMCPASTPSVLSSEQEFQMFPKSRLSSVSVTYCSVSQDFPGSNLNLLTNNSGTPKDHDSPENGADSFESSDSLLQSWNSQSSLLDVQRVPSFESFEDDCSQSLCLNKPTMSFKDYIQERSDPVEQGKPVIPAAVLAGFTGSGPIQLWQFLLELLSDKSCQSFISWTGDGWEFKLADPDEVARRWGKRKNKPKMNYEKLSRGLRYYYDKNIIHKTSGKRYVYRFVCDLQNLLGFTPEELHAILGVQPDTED
In short, it runs like this:
as §1

The next experiment deals with T11, ELF5 (Homo sapiens, UniProt Q9UKW6-2 1-255).
T11 sequence: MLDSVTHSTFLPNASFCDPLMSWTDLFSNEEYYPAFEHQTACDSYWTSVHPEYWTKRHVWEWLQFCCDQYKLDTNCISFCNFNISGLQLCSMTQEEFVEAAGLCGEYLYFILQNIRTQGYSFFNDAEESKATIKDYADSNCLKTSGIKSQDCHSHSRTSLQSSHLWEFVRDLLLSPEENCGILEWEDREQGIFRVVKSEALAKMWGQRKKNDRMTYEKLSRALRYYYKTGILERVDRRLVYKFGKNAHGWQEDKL
In short, it runs like this: as §1

Another experiment deals with T12, ETV3 (Homo sapiens, UniProt P41162-2 1-143).
T12 sequence: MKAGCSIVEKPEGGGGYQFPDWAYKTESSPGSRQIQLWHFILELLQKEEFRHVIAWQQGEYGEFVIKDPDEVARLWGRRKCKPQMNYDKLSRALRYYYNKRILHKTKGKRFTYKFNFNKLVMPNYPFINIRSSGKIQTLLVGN
In short, it runs like this: as §1

Another experiment concerns the target ETV6 (Homo sapiens, UniProt P41212 1-452). A digest of the protocol: as §1

Chain of ELF4 (Q99607 whole entry): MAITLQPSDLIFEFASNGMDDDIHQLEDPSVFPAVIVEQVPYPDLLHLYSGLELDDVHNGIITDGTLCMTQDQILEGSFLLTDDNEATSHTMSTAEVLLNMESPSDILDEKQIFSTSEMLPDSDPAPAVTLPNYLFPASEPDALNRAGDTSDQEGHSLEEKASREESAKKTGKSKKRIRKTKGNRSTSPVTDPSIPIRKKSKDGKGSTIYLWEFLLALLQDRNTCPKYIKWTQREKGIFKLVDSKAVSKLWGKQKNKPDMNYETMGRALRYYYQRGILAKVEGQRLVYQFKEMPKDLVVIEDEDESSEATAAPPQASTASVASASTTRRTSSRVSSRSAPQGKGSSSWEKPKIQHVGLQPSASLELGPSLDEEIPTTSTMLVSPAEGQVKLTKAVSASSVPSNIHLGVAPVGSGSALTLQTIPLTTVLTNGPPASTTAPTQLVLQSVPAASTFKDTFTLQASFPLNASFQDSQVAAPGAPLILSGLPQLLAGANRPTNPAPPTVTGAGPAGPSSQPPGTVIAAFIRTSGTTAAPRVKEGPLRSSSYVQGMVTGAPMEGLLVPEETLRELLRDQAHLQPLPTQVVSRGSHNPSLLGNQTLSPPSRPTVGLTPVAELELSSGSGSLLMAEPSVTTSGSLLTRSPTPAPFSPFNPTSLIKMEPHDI
Chain of ETV1 (P50549 whole entry): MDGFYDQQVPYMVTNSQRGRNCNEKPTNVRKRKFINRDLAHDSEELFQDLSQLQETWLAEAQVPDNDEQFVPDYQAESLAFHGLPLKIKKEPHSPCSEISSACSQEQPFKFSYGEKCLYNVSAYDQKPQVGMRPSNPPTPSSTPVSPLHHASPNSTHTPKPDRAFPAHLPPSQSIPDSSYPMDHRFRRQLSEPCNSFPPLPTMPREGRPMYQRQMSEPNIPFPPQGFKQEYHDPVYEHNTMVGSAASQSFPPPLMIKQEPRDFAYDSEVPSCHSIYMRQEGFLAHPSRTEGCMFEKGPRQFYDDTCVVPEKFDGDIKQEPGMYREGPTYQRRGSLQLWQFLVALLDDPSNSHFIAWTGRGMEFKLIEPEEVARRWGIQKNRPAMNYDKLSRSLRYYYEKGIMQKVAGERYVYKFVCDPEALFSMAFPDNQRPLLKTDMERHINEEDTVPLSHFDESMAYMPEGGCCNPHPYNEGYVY
Chain of ELF1 (P32519 whole entry): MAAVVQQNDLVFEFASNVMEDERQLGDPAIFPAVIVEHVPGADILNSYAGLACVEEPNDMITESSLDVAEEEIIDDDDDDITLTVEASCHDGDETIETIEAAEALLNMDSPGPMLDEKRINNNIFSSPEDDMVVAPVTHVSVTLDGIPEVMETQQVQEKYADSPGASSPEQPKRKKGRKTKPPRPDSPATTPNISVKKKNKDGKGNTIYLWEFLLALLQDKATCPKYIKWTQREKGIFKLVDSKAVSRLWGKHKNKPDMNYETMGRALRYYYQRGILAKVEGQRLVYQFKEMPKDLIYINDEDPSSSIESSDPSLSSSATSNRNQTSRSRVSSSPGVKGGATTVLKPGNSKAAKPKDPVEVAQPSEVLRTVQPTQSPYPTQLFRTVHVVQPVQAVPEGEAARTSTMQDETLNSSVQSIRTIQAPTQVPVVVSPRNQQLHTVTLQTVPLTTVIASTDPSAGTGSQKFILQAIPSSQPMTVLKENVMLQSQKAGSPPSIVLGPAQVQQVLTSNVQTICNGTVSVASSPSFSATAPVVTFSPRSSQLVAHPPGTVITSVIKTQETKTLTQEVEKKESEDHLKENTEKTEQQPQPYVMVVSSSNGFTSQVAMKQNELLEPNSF
Chain of ETV5 (P41161 whole entry): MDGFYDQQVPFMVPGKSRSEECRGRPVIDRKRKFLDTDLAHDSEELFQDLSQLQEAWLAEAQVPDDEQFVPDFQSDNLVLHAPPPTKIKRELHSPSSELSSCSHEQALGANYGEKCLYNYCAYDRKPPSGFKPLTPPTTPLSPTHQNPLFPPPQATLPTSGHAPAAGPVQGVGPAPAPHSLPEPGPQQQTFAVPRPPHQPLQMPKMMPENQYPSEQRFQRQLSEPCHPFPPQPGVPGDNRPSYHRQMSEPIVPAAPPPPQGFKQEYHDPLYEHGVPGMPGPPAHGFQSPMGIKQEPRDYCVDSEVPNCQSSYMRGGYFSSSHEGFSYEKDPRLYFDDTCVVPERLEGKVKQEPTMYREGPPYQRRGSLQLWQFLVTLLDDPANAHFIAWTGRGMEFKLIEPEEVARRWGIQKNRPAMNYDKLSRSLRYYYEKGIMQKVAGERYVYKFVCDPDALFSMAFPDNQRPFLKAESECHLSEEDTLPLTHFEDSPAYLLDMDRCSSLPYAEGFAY
Chain of ETV6 (P41212 whole entry): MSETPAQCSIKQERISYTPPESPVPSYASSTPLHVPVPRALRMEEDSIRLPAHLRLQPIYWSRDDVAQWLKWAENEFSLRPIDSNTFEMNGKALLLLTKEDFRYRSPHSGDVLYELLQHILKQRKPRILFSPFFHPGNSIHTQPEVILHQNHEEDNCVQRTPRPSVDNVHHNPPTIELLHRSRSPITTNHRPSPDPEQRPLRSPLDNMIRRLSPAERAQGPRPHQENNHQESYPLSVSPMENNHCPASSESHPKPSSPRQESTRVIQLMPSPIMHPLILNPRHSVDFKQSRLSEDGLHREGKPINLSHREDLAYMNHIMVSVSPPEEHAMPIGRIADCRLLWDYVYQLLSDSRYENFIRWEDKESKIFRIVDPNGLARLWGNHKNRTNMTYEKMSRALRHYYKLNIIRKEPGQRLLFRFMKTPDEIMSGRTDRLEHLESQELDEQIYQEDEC
Chain of SPIB (Q01892 whole entry): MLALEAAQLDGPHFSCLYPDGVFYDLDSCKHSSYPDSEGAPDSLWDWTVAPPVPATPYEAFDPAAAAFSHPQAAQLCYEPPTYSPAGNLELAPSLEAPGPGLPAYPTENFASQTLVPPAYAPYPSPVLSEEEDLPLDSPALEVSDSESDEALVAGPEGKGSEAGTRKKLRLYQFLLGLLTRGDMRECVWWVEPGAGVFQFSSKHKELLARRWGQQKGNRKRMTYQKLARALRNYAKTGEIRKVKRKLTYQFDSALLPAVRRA

ACCGCA: the binding signal with FLI1 is 1.17 fold enrichment (6-mer frequency, TF over GST control); in the experiment with ELK1, 1.14 fold enrichment (6-mer frequency, TF over GST control); with GABPA, 1.16 fold enrichment (6-mer frequency, TF over GST control); in the experiment with ERG, 1.11 fold enrichment (6-mer frequency, TF over GST control); with ELF1, 1.15 fold enrichment (6-mer frequency, TF over GST control); in the experiment with EHF, 1.23 fold enrichment (6-mer frequency, TF over GST control). Moreover, the binding signal with SPI1 was 1.2 fold enrichment (6-mer frequency, TF over GST control); in the experiment with SPIB, 1.16 fold enrichment (6-mer frequency, TF over GST control); with ELK3, 1.19 fold enrichment (6-mer frequency, TF over GST control); with FEV it was 1.17 fold enrichment (6-mer frequency, TF over GST control); with ETV5, 1.13 fold enrichment (6-mer frequency, TF over GST control); in the experiment with ELF4, 1.15 fold enrichment (6-mer frequency, TF over GST control). Further, the binding signal in the experiment with ETV1 is 1.17 fold enrichment (6-mer frequency, TF over GST control); with ERF, 1.11 fold enrichment (6-mer frequency, TF over GST control); in the experiment with ETV3L it was 1.12 fold enrichment (6-mer frequency, TF over GST control); with ETS2, 1.18 fold enrichment (6-mer frequency, TF over GST control); with ELF5, 1.1 fold enrichment (6-mer frequency, TF over GST control); with ETV3, 1.09 fold enrichment (6-mer frequency, TF over GST control). The binding signal with ETV6 was 1.15 fold enrichment (6-mer frequency, TF over GST control).
